Source: PubChem (Buhrlage Lab, Dana-Farber Cancer Institute and Novartis Institutes for BioMedical Research (Cambridge, Mass))
Only some compounds are listed: those with a hit (about 12% of all), similar ones and a draw of the others.
UCHL1 block: inhibitors of human UCHL1 deubiquitinase | P09936 | purified UCHL1, Ub-rhodamine cleavage fluorescence | inhibition, % at 20 µM | 0.2% of 47,000 active
USP7 block: blocks human USP7 ubiquitin-rhodamine cleavage. inhibition, % at 20 µM. Q93009. purified USP7, Ub-rhodamine cleavage fluorescence. 0.3% of 47,000 active. AID 1645854
USP8 inh: inhibitors of human USP8 deubiquitinase; P40818; purified USP8, Ub-rhodamine cleavage fluorescence, 30 min; inhibition, % at 20 µM; 4.2% of 47,000 active
Target sequence (P40818 whole entry, looked up): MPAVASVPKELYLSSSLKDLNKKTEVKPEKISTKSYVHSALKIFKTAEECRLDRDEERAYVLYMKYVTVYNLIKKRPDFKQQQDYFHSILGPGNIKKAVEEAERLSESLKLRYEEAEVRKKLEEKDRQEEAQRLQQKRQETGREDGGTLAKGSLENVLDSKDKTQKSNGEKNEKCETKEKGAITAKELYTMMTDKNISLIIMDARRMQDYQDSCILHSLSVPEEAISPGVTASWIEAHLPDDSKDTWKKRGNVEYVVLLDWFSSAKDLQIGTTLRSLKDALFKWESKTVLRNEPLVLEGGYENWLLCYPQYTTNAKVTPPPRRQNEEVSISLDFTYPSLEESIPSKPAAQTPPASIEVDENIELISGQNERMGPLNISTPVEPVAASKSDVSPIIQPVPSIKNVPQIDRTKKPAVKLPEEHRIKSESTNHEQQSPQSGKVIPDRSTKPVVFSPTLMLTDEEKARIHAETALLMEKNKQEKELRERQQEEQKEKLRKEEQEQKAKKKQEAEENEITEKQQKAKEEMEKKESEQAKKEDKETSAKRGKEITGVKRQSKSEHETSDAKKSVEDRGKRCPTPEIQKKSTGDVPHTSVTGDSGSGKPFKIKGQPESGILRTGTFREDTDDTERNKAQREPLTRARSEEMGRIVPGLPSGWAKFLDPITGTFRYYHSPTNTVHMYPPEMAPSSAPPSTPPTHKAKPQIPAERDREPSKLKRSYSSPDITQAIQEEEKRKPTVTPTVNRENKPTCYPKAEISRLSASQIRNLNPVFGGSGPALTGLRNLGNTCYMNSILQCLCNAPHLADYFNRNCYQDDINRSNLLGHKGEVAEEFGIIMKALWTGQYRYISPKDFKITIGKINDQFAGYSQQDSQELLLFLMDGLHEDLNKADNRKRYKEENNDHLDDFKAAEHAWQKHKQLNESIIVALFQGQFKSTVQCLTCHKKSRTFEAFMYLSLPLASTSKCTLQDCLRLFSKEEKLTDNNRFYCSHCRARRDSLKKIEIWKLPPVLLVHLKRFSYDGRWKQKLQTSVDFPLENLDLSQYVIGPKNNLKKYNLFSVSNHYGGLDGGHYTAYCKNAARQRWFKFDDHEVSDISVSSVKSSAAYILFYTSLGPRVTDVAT
USP17 inh: human USP17-like deubiquitinase inhibition | purified USP17, Ub-rhodamine cleavage fluorescence, 3 h | inhibition, % at 50 µM | 6.5% of 47,000 active | AID 1645855
USP30 block: human USP30 deubiquitinase inhibition | Q70CQ3 | purified USP30, Ub-rhodamine cleavage fluorescence | inhibition, % at 25 µM | 5.3% of 47,000 active | AID 1645860
USP10 block: inhibitors of human USP10 deubiquitinase. Q14694. inhibition, % at 20 µM. purified USP10, Ub-rhodamine fluorescence, 60 min. 1.1% of 47,000 active
Active calls of the source: *; i = inactive; . = no result given. No stated cut-off is given here; in the data, active means inhibition above about 30%; inactive means the rest.

SMILES	UCHL1 block	USP7 block	USP8 inh	USP17 inh	USP30 block	USP10 block
Cc1cc(C)cc(NC(=O)Cc2nc(-c3ccccn3)n[nH]2)c1	-4	0	-294	-52	-1	-1
Cc1ccccc1OCCC(=O)Nc1cccc(S(=O)(=O)Nc2ccccc2Cl)c1	6	9	15	55*	26	29
COCC(=O)N1C[C@H](OCc2ccccn2)[C@H]2COC[C@H]21	-3	-2	-104	-27	-9	0
O=C(CN1CCC2(CC1)N=C(c1ccc(F)cc1)C(=O)N2)Nc1ccc(F)c(F)c1	5	0	6	1	44*	4
COc1ccc(NC(=O)C2Oc3ccc(C)cc3NC2=O)cc1Cl (centres undefined)	-3	1	3	75*	16	9
O=C(Nc1ccnn1Cc1cccnc1)c1cccnc1Sc1ccccc1	1	3	-26	-15	-29	-5
COc1ccc(-c2cc(-c3ccc(O)cc3)nc(N)c2C#N)cc1OC	5	8	4	46*	50*	13
CN1CCn2cc(S(=O)(=O)NCc3cccc(Cl)c3)cc2C1=O	-4	1	1	-5	-6	0
Cc1noc(C2(NC(=O)c3ccc4c(c3)OCO4)CCCCC2)n1	-2	-6	-4	-1	-6	-1
O=C(Cc1nnc(-c2cnccn2)o1)NCc1ccccc1	0	1	5	0	0	-1
O=C(NCc1ccc(-c2nc3ncccc3o2)cc1)c1ccccc1	4	8	32*	14	25	9
Cc1cc(Nc2ccc(C)c(F)c2)c2ccccc2n1	5	3	9	6	30	0
CCN1CCN(C(c2ccc(Br)cc2)c2nnc(-c3ccccc3)o2)CC1 (centres undefined)	0	-27	-9	-10	-7	-4
O=C(Nc1ccc2c(c1)OCCO2)c1c(-c2ccccc2)nnc2ccccc12	-3	-7	-25	31*	-12	-1
O=C(/C=C\c1ccc2c(c1)OCO2)Nc1c2c(nn1-c1ccc(Cl)cc1)CS(=O)(=O)C2	3	6	23	57*	47*	18
CCOc1ccc(NC(=O)CSCc2nc(-c3ccc(OC)c(OC)c3)no2)cc1	3	4	34*	47*	-14	-1
O=[N+]([O-])c1ccc2c(c1)nc1n2CCN(Cc2ccco2)C1	9	2	13	61*	42*	9
O=C(COc1ccc(Cl)cc1Cl)Nc1ccccc1-c1nc2ccccc2[nH]1	4	24	27	84*	10	28
CC(C)(NCc1ccc(F)c(F)c1)c1nc2c(c(C(N)=O)n1)OCO2	3	3	10	4	23	1
CC(=O)c1oc2nc3c(c(-c4ccc(Cl)cc4)c2c1N)CCc1ccccc1-3	18	-110	65*	38*	-158	-5
O=C(NCc1nc(-c2ccc(N3CCOCC3)cc2)no1)c1cccs1	-1	3	5	-7	-1	0
CC(C)(OC(=O)c1ccccc1)[C@H]1Cc2cc3ccc(=O)oc3cc2O1	7	-29	12	13	26	10
CCCC(=O)Nc1nc2ccc(CCC(=O)NCc3ccccc3)cc2s1	0	4	10	4	-16	2
COc1cccc(NC(=O)N2CCC(c3cc(OC)no3)CC2)c1	1	4	16	2	10	2
Cc1ccc(-c2c(NC(=O)c3cccc([N+](=O)[O-])c3)n(C)c3ccccc3c2=O)cc1	3	4	4	15	32*	2
SMILES	UCHL1 block	USP7 block	USP8 inh	USP17 inh	USP30 block	USP10 block
Cc1nn(-c2cccc(C(F)(F)F)c2)c2c1C(c1ccccc1)N1C=C(Cl)C=C(Cl)C1=N2 (centres undefined)	-1	3	-106	35*	-88	0
CC1CC(=O)N(Cc2ccccc2F)c2ccccc2S1(=O)=O (centres undefined)	-1	0	2	-4	11	-3
O=C(/C=C1\NCCc2cc3c(cc21)OCCCO3)c1ccc(OC(F)(F)F)cc1	-7	-14	53*	22	-232	-5
O=c1[nH]ccn2nc3c(c12)CCc1ccccc1-3	3	5	-6	36*	.	-3
CC1=C(C(=O)NCc2ccccc2)C(c2ccc(C#N)cc2)n2ncnc2N1 (centres undefined)	2	2	0	28	.	1
CC(C)c1cc(NCc2ccccc2F)n2nc(-c3cccnc3)nc2n1	5	-7	3	14	22	1
COc1ccc(Cl)cc1N(C)C(=O)c1noc2c1CCc1sccc1-2	7	2	14	21	34*	7
CCc1nnc(-c2nnc(NCCOc3ccccc3OC)c3ccccc23)o1	1	7	66*	20	34*	13
COc1ccc(NC(=O)C2CCCN(S(=O)(=O)N3CCC(C)CC3)C2)cc1OC (centres undefined)	3	0	21	7	2	-2
CCOC(=O)c1ccc(NC(=O)CSc2nnc(CNC(=O)c3cccs3)o2)cc1	4	4	4	50*	18	2
O=C(C[n+]1cc(-c2ccccc2)n2c1CCC2)c1cccc([N+](=O)[O-])c1	2	4	-116	-11	31*	3
O=C(CCCCCn1c(=O)c2sccc2n(CC(=O)c2ccccc2)c1=O)Nc1ccccc1	1	3	3	-1	24	20
Cc1ncc(CN2CCC3(CC2)Nc2ccccc2C2=NCCN23)n1C	-3	-1	-22	-16	-31	-5
COc1cc(OC)cc(C(=O)Nc2ccc3oc(-c4ccc5ccccc5c4)nc3c2)c1	2	10	16	33*	-19	27
COC(=O)c1ccccc1NC(=O)CSc1nnc(-c2ccc(C(C)(C)C)cc2)n1C1CCCC1	8	14	26	15	52*	24
O=C(Nc1ccc2nc3n(c(=O)c2c1)CCCC3)Nc1ccc(F)cc1F	-1	-3	0	5	24	0
O=C(Cc1nc2ccccc2[nH]1)NCc1ccc(F)cc1	1	-9	0	2	-10	-2
COc1ccc(CCNC(=O)c2ccc3c(c2)SC2=NS(=O)(=O)CCN23)cc1	-2	3	35*	-3	-5	8
COc1ccc(/C=C2\CCc3c2nc2ccccc2c3C(=O)OCC(=O)N(C)C)cc1OC	-161	-177	-179	-135	i	-8
O=C(Nc1cc(S(=O)(=O)N2CCOCC2)ccc1N1CCOCC1)c1cc2c(s1)CCCC2	8	10	14	16	30*	5
Cc1cccc(NC(=O)Nc2ccc(C)c(C)c2)c1	2	7	16	10	31*	2
